Reference: PubChem BioAssay (NCATS)
Records with an inconclusive call do not appear. The source made the active and inactive calls. Unless noted, the call rests on the fitted dose curve; in most records, active means well fitted curve in the direction sought with a large enough effect; inconclusive means small, poorly fitted or top-dose-only effect, or another doubt; inactive means no such curve, though single readings can be large; an effect the other way counts as inactive or inconclusive.

Key:
[1] = Confirmation and Secondary Assay for Modulators of Hemoglobin Beta Chain Splicing at IVS2 654 locus (AID 910);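 further: HeLa cells stably carrying EGFP split by mutant beta-globin IVS2-654 intron; per-well total GFP intensity by laser scanning cytometry after 2-day treatment; % of control where 0% means no effect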
Summary of the method: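 Readout: per-well total peak green fluorescence (488 nm ex, 500–520 nm em) from objects 5–250 µm, reflecting correct splicing of an EGFP-654 reporter. Compounds were applied for 2 days at 37 °C to overnight-plated HeLa EGFP-654 cells; controls were DMSO and 500 nM IVS2-654 PNA.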

[2] = Confirmation and Secondary Assay for Modulators of Hemoglobin Beta Chain Splicing at IVS2 705 locus (AID 930);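 further: HeLa cells stably expressing the EGFP-705 splicing reporter; GFP fluorescence per well restored by corrected splicing of the IVS2-705 intron in EGFP; % of control where 0% means no effect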
Summary of the method: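 Assay measures total GFP intensity per well in HeLa EGFP-705 cells after 2 days with compound; mis-splicing normally truncates EGFP, so fluorescence indicates corrected splicing.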

[3] = qHTS Assay for Lipid Storage Modulators (AID 1519; calls by dose curve; on activity change, negative = inhibition: on the % scale 0 is the no-effect control and ±100 the full control effect); settings: Drosophila S3 cells, BODIPY lipid droplet/cell ratio, laser cytometry, cells loaded with oleic acid
Summary of the method: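 Cells seeded at 5,000 per well were treated with compounds over a concentration series and loaded with oleic acid (400 uM, as added). Lipid droplet fluorescence (488 nm excitation, 500-530 nm channel) was read by laser-scanning cytometry and normalized to 20 uM Triacsin C.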

[4] = biological target: ATP-dependent 6-phosphofructokinase (Trypanosoma brucei brucei) (UniProt O15648); assay: qHTS Assay to Find Inhibitors of T. brucei phosphofructokinase: hit validation (AID 492961);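 further: luminescence reports ADP formed as PFK phosphorylates fructose-6-phosphate with ATP; on the % scale 0 is the no-effect control and ±100 the full control effect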
Sequence of ATP-dependent 6-phosphofructokinase (Trypanosoma brucei brucei) (O15648 whole entry, looked up): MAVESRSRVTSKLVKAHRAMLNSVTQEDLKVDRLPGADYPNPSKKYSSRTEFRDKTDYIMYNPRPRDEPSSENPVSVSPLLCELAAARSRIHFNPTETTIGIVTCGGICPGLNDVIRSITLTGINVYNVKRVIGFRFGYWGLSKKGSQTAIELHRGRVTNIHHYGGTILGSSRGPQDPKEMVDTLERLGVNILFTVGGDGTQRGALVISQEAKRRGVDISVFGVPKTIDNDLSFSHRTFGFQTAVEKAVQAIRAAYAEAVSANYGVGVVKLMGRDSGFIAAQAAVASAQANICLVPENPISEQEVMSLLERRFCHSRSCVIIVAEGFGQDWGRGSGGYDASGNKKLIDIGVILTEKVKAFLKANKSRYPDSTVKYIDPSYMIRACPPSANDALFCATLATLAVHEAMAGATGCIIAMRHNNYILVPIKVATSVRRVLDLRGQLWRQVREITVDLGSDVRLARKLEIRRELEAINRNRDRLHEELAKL
Summary of the method: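 Measures ADP output of PFK (1.25 nM) at 0.1 mM ATP, 0.5 mM F6P, pH 8.0 TEA buffer with 5 mM MgCl2. No-enzyme wells define full inhibition; uninhibited enzyme wells define zero.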

[5] = biological target: Luciferin 4-monooxygenase (Photinus pyralis) (UniProt P08659); assay: Biochemical firefly luciferase enzyme assay for NPC (AID 624030);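 further: purified P. pyralis luciferase at 10 nM with luciferin and ATP substrate; 0% = DMSO and -100% = full luciferase inhibition by PTC124 control; nearly all actives have a fitted effect of over 70% in size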
Sequence of Luciferin 4-monooxygenase (Photinus pyralis) (P08659 whole entry, looked up): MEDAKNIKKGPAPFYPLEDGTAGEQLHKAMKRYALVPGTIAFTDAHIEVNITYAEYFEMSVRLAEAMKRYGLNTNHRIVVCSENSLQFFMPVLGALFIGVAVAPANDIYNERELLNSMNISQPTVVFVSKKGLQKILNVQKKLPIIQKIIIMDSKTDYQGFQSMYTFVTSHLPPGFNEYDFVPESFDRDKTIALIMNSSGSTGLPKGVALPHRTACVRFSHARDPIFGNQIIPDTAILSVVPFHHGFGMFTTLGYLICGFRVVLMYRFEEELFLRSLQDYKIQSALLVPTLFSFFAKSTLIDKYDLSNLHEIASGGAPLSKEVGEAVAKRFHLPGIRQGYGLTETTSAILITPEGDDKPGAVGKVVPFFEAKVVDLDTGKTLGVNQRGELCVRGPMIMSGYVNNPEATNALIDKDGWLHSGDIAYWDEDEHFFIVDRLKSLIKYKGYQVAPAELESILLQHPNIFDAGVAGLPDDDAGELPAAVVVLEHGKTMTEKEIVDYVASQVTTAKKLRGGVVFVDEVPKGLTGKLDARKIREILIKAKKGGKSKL
Summary of the method: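 Direct inhibition of firefly luciferase enzyme (10 nM final, 50 mM Tris Acetate) assessed by luminescence within 5 minutes. Percent activity scaled between DMSO and PTC124 positive control, with concentration-effect curves classified by fit quality and response.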

[6] = qHTS profiling for inhibitors of Plasmodium falciparum proliferation (AID 504749); further: nearly all actives have a fitted effect of over 60% in size; further: potency means the concentration at half of the fitted maximal effect; settings: P. falciparum in erythrocytes, SYBR Green DNA, 72 h
Summary of the method: (§1)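 Three-day growth assay of blood-stage parasites in erythrocytes (0.3% parasitemia, 2.5% hematocrit) at 37 C, 5% CO2, quantified by SYBR Green DNA staining after overnight detergent lysis.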

7G8 = assay: as above; settings: P. falciparum in erythrocytes, SYBR Green DNA, 72 h; series mostly up to 12.8 µM
Summary of the method: as §1

AA1029 = assay: as above; settings: P. falciparum in erythrocytes, SYBR Green DNA, 72 h; series mostly up to 12.8 µM
Summary of the method: as §1

AS120 = assay: as above; settings: P. falciparum in erythrocytes, SYBR Green DNA, 72 h; series mostly up to 12.8 µM
Summary of the method: as §1

ATS189 = assay: as above; settings: P. falciparum in erythrocytes, SYBR Green DNA, 72 h; series mostly up to 12.8 µM
Summary of the method: as §1

ATS95 = assay: as above; settings: P. falciparum in erythrocytes, SYBR Green DNA, 72 h; series mostly up to 12.8 µM
Summary of the method: as §1

C2A = assay: as above; settings: P. falciparum in erythrocytes, SYBR Green DNA, 72 h; series mostly up to 12.8 µM
Summary of the method: as §1

CP185 = assay: as above; settings: P. falciparum in erythrocytes, SYBR Green DNA, 72 h; series mostly up to 12.8 µM
Summary of the method: as §1

CP191 = assay: as above; settings: P. falciparum in erythrocytes, SYBR Green DNA, 72 h; series mostly up to 12.8 µM
Summary of the method: as §1

CP211 = assay: as above; settings: P. falciparum in erythrocytes, SYBR Green DNA, 72 h; series mostly up to 12.8 µM
Summary of the method: as §1

CP217 = assay: as above; settings: P. falciparum in erythrocytes, SYBR Green DNA, 72 h; series mostly up to 12.8 µM
Summary of the method: as §1

CP237 = assay: as above; settings: P. falciparum in erythrocytes, SYBR Green DNA, 72 h; series mostly up to 12.8 µM
Summary of the method: as §1

CP238 = assay: as above; settings: P. falciparum in erythrocytes, SYBR Green DNA, 72 h; series mostly up to 12.8 µM
Summary of the method: as §1

CP247 = assay: as above; settings: P. falciparum in erythrocytes, SYBR Green DNA, 72 h; series mostly up to 12.8 µM
Summary of the method: as §1

CP250 = assay: as above; settings: P. falciparum in erythrocytes, SYBR Green DNA, 72 h; series mostly up to 12.8 µM
Summary of the method: as §1

CP252 = assay: as above; settings: P. falciparum in erythrocytes, SYBR Green DNA, 72 h; series mostly up to 12.8 µM
Summary of the method: as §1

CP256 = assay: as above; settings: P. falciparum in erythrocytes, SYBR Green DNA, 72 h; series mostly up to 12.8 µM
Summary of the method: as §1

CP262 = assay: as above; settings: P. falciparum in erythrocytes, SYBR Green DNA, 72 h; series mostly up to 12.8 µM
Summary of the method: as §1

CP286 = assay: as above; settings: P. falciparum in erythrocytes, SYBR Green DNA, 72 h; series mostly up to 12.8 µM
Summary of the method: as §1

DFO2036 = assay: as above; settings: P. falciparum in erythrocytes, SYBR Green DNA, 72 h; series mostly up to 12.8 µM
Summary of the method: as §1

Dd2 = assay: as above; settings: P. falciparum in erythrocytes, SYBR Green DNA, 72 h; series mostly up to 12.8 µM
Summary of the method: as §1

ECU = assay: as above; settings: P. falciparum in erythrocytes, SYBR Green DNA, 72 h; series mostly up to 12.8 µM
Summary of the method: as §1

FAB9 = assay: as above; settings: P. falciparum in erythrocytes, SYBR Green DNA, 72 h; series mostly up to 12.8 µM
Summary of the method: as §1

HB3 = assay: as above; settings: P. falciparum in erythrocytes, SYBR Green DNA, 72 h; series mostly up to 12.8 µM
Summary of the method: as §1

ICS = assay: as above; settings: P. falciparum in erythrocytes, SYBR Green DNA, 72 h; series mostly up to 12.8 µM
Summary of the method: as §1

JCK = assay: as above; settings: P. falciparum in erythrocytes, SYBR Green DNA, 72 h; series mostly up to 12.8 µM
Summary of the method: as §1

N140 = assay: as above; settings: P. falciparum in erythrocytes, SYBR Green DNA, 72 h; series mostly up to 12.8 µM
Summary of the method: as §1

P93_24 = assay: as above; settings: P. falciparum in erythrocytes, SYBR Green DNA, 72 h; series mostly up to 12.8 µM
Summary of the method: as §1

P94_40 = assay: as above; settings: P. falciparum in erythrocytes, SYBR Green DNA, 72 h; series mostly up to 12.8 µM
Summary of the method: as §1

PAD = assay: as above; settings: P. falciparum in erythrocytes, SYBR Green DNA, 72 h; series mostly up to 12.8 µM
Summary of the method: as §1

PC15 = assay: as above; settings: P. falciparum in erythrocytes, SYBR Green DNA, 72 h; series mostly up to 12.8 µM
Summary of the method: as §1

PC49 = assay: as above; settings: P. falciparum in erythrocytes, SYBR Green DNA, 72 h; series mostly up to 12.8 µM
Summary of the method: as §1

SC27B = assay: as above; settings: P. falciparum in erythrocytes, SYBR Green DNA, 72 h; series mostly up to 12.8 µM
Summary of the method: as §1

TAB109 = assay: as above; settings: P. falciparum in erythrocytes, SYBR Green DNA, 72 h; series mostly up to 12.8 µM
Summary of the method: as §1

TAB113 = assay: as above; settings: P. falciparum in erythrocytes, SYBR Green DNA, 72 h; series mostly up to 12.8 µM
Summary of the method: as §1

TAB165 = assay: as above; settings: P. falciparum in erythrocytes, SYBR Green DNA, 72 h; series mostly up to 12.8 µM
Summary of the method: as §1

CO[C@]12C(COC(N)=O)C3=C(C(=O)C(C)=C(N)C3=O)N1CC1NC12 (some centres undefined)
11.5%: max response ([3]; measured here: lipid channel max response)
inactive: Potency [1] | Potency [2] | activity change, negative = inhibition ([3]; at 57.5 µM (top of the series)) 3.3% | outcome [4] | Potency [5] | Potency (CP237) | Potency (CP262)
active: Potency ([6]; parasite line A) 1.26 µM | Potency ([6]; parasite line B) 1.26 µM | Potency (7G8) 708 nM | Potency (AA1029) 2 µM | Potency (AS120) 562 nM | Potency (ATS189) 1.26 µM | Potency (ATS95) 1 µM | Potency (C2A) 1.26 µM | Potency (CP185) 708 nM | Potency (CP191) 891 nM | Potency (CP211) 19 µM | Potency (CP217) 1.78 µM | Potency (CP238) 631 nM | Potency (CP247) 1.41 µM | Potency (CP250) 1.12 µM | Potency (CP252) 794 nM | Potency (CP256) 5.01 µM | Potency (CP286) 501 nM | Potency (DFO2036) 316 nM | Potency (Dd2) 398 nM | Potency (ECU) 1.41 µM | Potency (FAB9) 5.01 µM | Potency (HB3) 1 µM | Potency (ICS) 355 nM | Potency (JCK) 5.01 µM | Potency (N140) 631 nM | Potency (P93_24) 1 µM | Potency (P94_40) 891 nM | Potency (PAD) 631 nM | Potency (PC15) 1.41 µM | Potency (PC49) 3.55 µM | Potency (SC27B) 1 µM | Potency (TAB109) 2.24 µM | Potency (TAB113) 891 nM | Potency (TAB165) 447 nM
5.7%: max response ([3]; measured here: cell count channel max response)
